Measurements taken from PubChem BioAssay.
Unmarked numbers belong to inactive results. Active and inactive are the calls of the source.

experiment: yeast growth modulation, basal conditions, primary screen, YJM789 clinical isolate, OD600, 24 h (AID 1089);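 note: growth of clinical yeast isolate S. cerevisiae YJM 789 seeded 1000 cells per well; test concentration not given here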; settings: S. cerevisiae YJM789 growth, higher = more signal, called active from +8 up or from −8 down

In order of falling z-score:
1. CC(C)[Si]1(C(C)C)OCc2cc(C3CC3)nc(-c3ccc(Oc4ccccc4)cc3)c21  1.95
2. COc1ccc(C#Cc2ccc3c(c2)[C@]2(C(=O)N3)[C@H](c3ccc(O)cc3)N3[C@H](c4ccccc4)[C@H](c4ccccc4)OC(=O)[C@H]3[C@@H]2C(=O)Nc2nc3ccccc3s2)cc1  1.51
3. COc1ccc([Si](C)(C)[C@@H]2[C@@H](CC(=O)N(CCO)Cc3ccccc3)O[C@]3(C(=O)N(Cc4cccc(N5CCCCC5=O)c4)c4ccccc43)[C@H]2C)cc1  1.42
4. COc1ccc(C#Cc2ccc3c(c2)[C@]2(C(=O)N3)[C@H](C(=O)O)[C@H]3C(=O)O[C@H](c4ccccc4)[C@H](c4ccccc4)N3[C@@H]2c2ccc(O)cc2)cc1  1.26
5. CCCC=C(CCC)[C@@H](NP(=O)(c1ccccc1)c1ccccc1)c1ccc(-c2ccccc2)cc1  1.09
6. COC(=O)[C@@]1(Cc2ccccc2)[C@H]2c3cc(C(=O)N(C)C)n(Cc4ccc(C)o4)c3C[C@H]2CN1C(=O)c1ccccc1  1.07
7. Oc1ccc2cc[n+](Cc3cc4c(cc3Br)OCO4)cc2c1  1.07
8. CCCCC=C[C@@H](NC(=O)OCc1ccccc1Cl)c1ccccc1  0.952
9. [N-]=[N+]=Nc1ccccc1[C@@H]1OC(c2ccc(OCCCO)cc2)=N[C@]1(Cc1ccccc1)C(=O)O  0.85
10. CC(C)NC(=O)[C@@]1(C)c2ccccc2C(=O)N(Cc2ccc(OC(F)(F)F)cc2)[C@H]1c1ccc(CO)cc1  0.738
11. COCC(=C=CC[C@H](O)c1ccccc1OCCO)C[C@H](O)c1ccccn1  0.636
12. CCCCC(CC)C(O)C1C=CC2C(=O)N(C)C(=O)C2N1Nc1ccccc1 (stereo unspecified)  0.307
13. C=CCC(OC(C)=O)[C@@H]1[C@@H](N(Cc2ccc(-c3cccc(C(F)(F)F)c3)o2)C(=O)Cc2ccc(OC)cc2)c2cc(OCCCO)ccc2N1C(=O)c1ccc(-c2ccccc2)cc1 (stereo partly specified)  0.282
14. O=C1N(CCS(=O)(=O)c2ccccc2)c2ccccc2[C@H]2OC(c3ccc(OCCCO)cc3)=N[C@@]12Cc1ccccc1  0.28
15. C=CCC(OC(C)=O)[C@@H]1[C@@H](N(Cc2cccc3ccccc23)C(=O)Cc2ccc(OC)cc2)c2cc(OCCCO)ccc2N1C(=O)c1ccc(-c2ccccc2)cc1 (stereo partly specified)  0.0338
16. COC(=O)[C@@]1(Cc2ccc(F)cc2)[C@H]2c3cc(C(=O)N4CCCC4)n(Cc4ccc(C)c(F)c4F)c3C[C@H]2CN1C(=O)c1ccccc1  0.0074
17. CCCC[C@@H]1C[C@H]1[C@@H](NC(=O)c1cccs1)c1ccccc1C(F)(F)F  0.0064
18. CCCC1(C(=O)OC)C=C2C(=C(C)C(=O)C2C)CN1 (stereo unspecified)  -0.105
19. COCCCNC(=O)[C@@]1(CCC(=O)OC(C)(C)C)N=C(c2ccc(OCCCO)cc2)O[C@H]1c1ccccc1N=[N+]=[N-]  -0.197
20. O=C(Cc1ccccc1)[C@H]1C2C=CCCC(c3ccccc3)=C2CN1Cc1ccccc1 (stereo partly specified)  -0.213
21. [N-]=[N+]=Nc1ccccc1[C@@H]1OC(c2ccc(OCCCO)cc2)=N[C@]1(Cc1ccccc1)C(=O)N1CCCCC1  -0.286
22. COc1cc2c(cc1O)C(c1ccc(CN3CCCC3)cc1)N(Cc1cc3c(cc1Br)OCO3)CC2 (stereo unspecified)  -0.312
23. C=CCC(OC(C)=O)[C@@H]1[C@@H](N(Cc2cc3ccccc3o2)C(=O)Cc2ccc(F)cc2)c2cc(OCCCO)ccc2N1C(=O)Cc1ccc2ccccc2c1 (stereo partly specified)  -0.689
24. Cc1ccc(S[C@]2(C(=O)NCc3ccccc3)CC(=O)N(C3CCCCC3)[C@@H]2c2ccc(CO)cc2I)cc1  -0.727
25. CCOC(=O)C1=C[C@@H](c2ccccc2)N(S(=O)(=O)c2ccc(C)cc2)[C@H]1c1ccc(OC)cc1  -1.13
26. CCOc1cc(C(O)C2C=CC3C(=O)NC(=O)C3N2Nc2ccc(Cl)cc2Cl)ccc1O (stereo unspecified)  -1.36
27. COc1ccc([Si](C)(C)[C@H]2[C@H](CC(=O)N(CCO)Cc3ccccc3)O[C@@]3(C(=O)N(C)c4c(Br)cc(C)cc43)[C@@H]2C)cc1  -1.62
28. CO[C@H]1O[C@H](CO)[C@@H](OC(=O)Nc2ccccc2)[C@H](OC(=O)c2cc3ccccc3[nH]2)[C@H]1OC(=O)c1cc2ccccc2[nH]1  -1.63
29. COc1ccc(CCNC(=O)[C@@]2(Sc3ccc(C)cc3)CC(=O)N(Cc3ccccc3C(F)(F)F)[C@@H]2c2ccc(CO)cc2I)cc1  -1.65
30. [N-]=[N+]=Nc1ccccc1C[C@]1(C(=O)N2CCOCC2)COC(c2ccc(OCCCO)cc2)=N1  -2.05
31. COc1ccc([Si](C)(C)[C@@H]2[C@@H](CC(=O)N3CCC[C@H]3CO)O[C@]3(C(=O)N(Cc4cccc(N5C(=O)COc6ccccc65)c4)c4ccccc43)[C@H]2C)cc1  -2.24
32. CCC#CCN(Cc1ccccc1Br)[C@H](/C=C/C1CC1)[C@@H](O)Cc1ccccc1  -2.3
33. CCCC[C@@H](O)C1=C(COC)C[C@H]2C(=O)N(C)C(=O)[C@H]2[C@H]1CO  -2.33
34. [N-]=[N+]=Nc1ccccc1C[C@@]1(C(=O)NCCN2CCOCC2)N=C(c2ccc(OCCCO)cc2)O[C@@H]1c1ccccc1N=[N+]=[N-]  -2.36
35. Cc1ccc(S[C@]2(C(=O)NCC(F)(F)F)CC(=O)N(Cc3cc(C(F)(F)F)cc(C(F)(F)F)c3)[C@@H]2c2ccc(CO)cc2I)cc1  -2.58

For `C=CC[C@@H](OC(=O)Nc1ccc(SC)cc1)c1ccc(O)c(F)c1`, the z-score was -21.2 (active).
